The text below walks through data of PubChem BioAssay AID2685 (National Center for Advancing Translational Sciences (NCATS), 2010).

About 2,100 (0.66%) of roughly 320,000 compounds were called active. Inconclusive results (about 53%) are left out. Calls follow the shape of the dose curve; as a rule, active = well fitted inhibition curve with a large enough effect in the signal ratio, with a control signal flat (not every such curve was filed as active); inconclusive = small, poorly fitted or top-dose-only effect, or effect the other way, or a change in a side signal; inactive = flat fitted curve, though single readings scatter; the % refers to the signal ratio. The full list was thinned out, with actives kept by preference.
Potency is read from the fitted curve at half-maximal effect.

The nature of the assay: qHTS Assay for Lipid Storage Modulators in Drosophila S3 Cells.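 As to cell number change: cells counted by Cell Tracker Red CMTPX staining in the red channel.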 As to lipid storage change, negative = inhibition: % is scaled to controls: 0 for no effect and ±100 for the full control effect. The note with it: BODIPY lipid droplet fluorescence, 18-24 h, cells fed with added oleic acid; cell number change: measured here: cell count max response; series mostly up to 46.1 µM. The method, boiled down: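 Drosophila S3 cells got compounds at several concentrations plus oleic acid (400 uM solution). Laser-scanning cytometry with 488 nm excitation read lipid droplets at 500-530 nm and cells at 575-640 nm. Percent activity was relative to 20 uM Triacsin C.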
In general terms: In qHTS, concentration-response curves come from the screen itself.
Regarding `CC(=Nc1ccc(Br)cc1)c1sc2ccccc2c1O`, the Potency result was “inactive”.
In the case of `Cc1cc2n(n1)SC(Nc1cc(Cl)ccc1Cl)N2` (centres undefined), the Potency result was “inactive” and the cell number change was -3.68%.
Regarding `O=C(Nc1nc(-c2cccs2)cs1)c1ccc([N+](=O)[O-])o1`, the Potency is 2.06 µM (active) and the cell number change is -9.47%.
For `c1ccc(-c2csc3ncnc(N4CCOCC4)c23)cc1` the same measures were “inactive” and -6.12%.
For `Cc1ccc(CNC(=O)c2cc(C3CC3)nc3c2cnn3C(C)C)cc1` the same measures were “inactive” and -11.5%.
Consider `O=c1ncn(-c2ccccc2C(F)(F)F)c2ncccc12`, for which the Potency result was “inactive” and the cell number change was -1.22%.
For `O=C(NCc1csc(-c2cccs2)n1)Nc1ccc(C(F)(F)F)cc1` the same measures were “inactive” and -0.569%.
As to `Cc1ccc2nc(/C(C#N)=C/c3ccccc3C(=O)O)[nH]c2c1`, the Potency entry is “inactive”.
In the case of `Cn1c2ccccc2c2nnc(SCC(=O)NC3CC3)nc21`, the Potency entry was “inactive” and the cell number change is -0.952%.
`O=C(Cn1[nH]c(=O)c2ccccc2c1=O)Nc1cccnc1`: the Potency entry is “inactive” and the cell number change worked out at 7.37%.
As to `CCN(CC)S(=O)(=O)c1cccc(-c2nnc(SCC(=O)c3cc(C)n(C4CC4)c3C)o2)c1`, the Potency result was “inactive” and the cell number change was 13.6%.
For `COc1ccc(NS(=O)(=O)c2ccc3c(c2)N(C(C)=O)CC(C)S3)c(OC)c1` (centres undefined) the same measures were “inactive” and 6.52%.
On the same counts, the results for `COc1ccc(C(=O)N/N=C(\C)CC(=O)Nc2ccc3c(c2)OCCO3)c(OC)c1` are “inactive” and 14.3%.
As to `C=CCSc1nc(=O)n2ccccc2n1`, the Potency result was “inactive”.
For the compound `O=C(O)c1ccc(N2N=C(c3ccccc3)CC2c2ccccc2)cc1` (centres undefined), the Potency entry is “inactive” and the cell number change is -6.08%.
On to `CCn1c(SCC(=O)c2ccccc2)nc2c(c1=O)SC(C)C2` (centres undefined), for which the Potency entry is “inactive”.
In the case of `Cc1ccc(C2=NCCn3c2c2ccc([N+](=O)[O-])cc2[n+]3[O-])cc1`, the Potency is 0.58 µM (active) and the cell number change was -25.9%.
For `CCCCC(=O)Nc1ccc(NC(=O)c2cnccn2)cn1` the same measures were “inactive” and 3.06%.
For the compound `COc1ccc(OCC(O)CN2CCCCCC2)cc1` (centres undefined), the Potency entry was “inactive” and the cell number change is 9.25%.
As for `Cc1cccc(C)c1OCC1CNC(=O)O1` (centres undefined), the Potency entry is “inactive” and the cell number change worked out at 9.47%.
As to `CCN(CC)C(=O)c1sc2nc(-c3cccs3)cc(-c3ccc(Cl)cc3)c2c1N`, the Potency is 20.6 µM (active) and the cell number change is 23.2%.
On the same counts, the results for `COc1ccc(CNC(=S)Nc2ccccc2)cc1Cl` are “inactive” and 0.106%.
As to `Cc1ccc(C23CC4CC(CC(C(=O)OCC(=O)N(C)C)(C4)C2)C3)cc1`, the Potency entry is “inactive” and the cell number change turned out to be 4.17%.
Regarding `Cc1ccc(N=Cc2c(O)n(C)c(=O)n(C)c2=O)nc1`, the Potency result was “inactive” and the cell number change is 3.34%.
As to `CN(C)c1ccc(/C=C2\C(=N)N3C(=NC2=O)Sc2cc(S(C)(=O)=O)ccc23)cc1`, the Potency was 5.8 µM (active) and the cell number change is 29.8%.
Take `CCc1cccc(CC)c1NC(=O)C1SC(=Nc2ccccc2C)C(c2nc3ccccc3s2)=C1N` (centres undefined): the Potency result was “inactive”.
Regarding `CC(=O)NC(c1ccccc1)c1c(O)ccc2ccccc12` (centres undefined), the Potency entry was “inactive” and the cell number change was 0.433%.
On the same counts, the results for `NS(=O)(=O)c1cc2c(cc1Cl)NC(c1ccccc1OCC(=O)O)NS2(=O)=O` (centres undefined) are “inactive” and -10.4%.
On the same counts, the results for `CC1(C)c2ssc(=S)c2-c2ccccc2N1C(=O)c1ccco1` are 8.2 µM (active) and 1.38%.
Regarding `O=C1/C(=C/c2ccccc2)SC(=S)N1CCCC(=O)N1CCCCC1CCO` (centres undefined), the Potency was 18.4 µM (active) and the cell number change was determined as 5.19%.
Take `CCc1c(C)sc(NC(=O)Cc2ccccc2OC)c1C(=O)N1CCOCC1`: the Potency entry is “inactive” and the cell number change is -8.21%.
Turning to `CSc1cccc(CNC(=O)CC2C(=O)NCCN2CC(C)(C)C)c1` (centres undefined), the Potency result is “inactive” and the cell number change stood at 22%.
Regarding `CC(=O)NC(c1ccc(C(C)C)cc1)c1ccc2cccnc2c1O` (centres undefined), the Potency result was “inactive”.
As for `CCn1c(=O)c2sccc2n2c(CCCC(=O)N3CCN(c4ccccn4)CC3)nnc12`, the Potency is 23.1 µM (active) and the cell number change is -5.66%.
Consider `COc1cc(/C=C/C(=O)NC2CCCCC2)cc(OC)c1OC`, for which the Potency result was “inactive” and the cell number change was determined as 1.65%.
As to `COc1ccc(C2=NN(C(=O)CSc3ncccn3)C(c3ccc(OC)cc3)C2)cc1` (centres undefined), the Potency result was “inactive” and the cell number change was -13.6%.
Take `CCOCCCNC(=O)c1oc2ccc(S(=O)(=O)N3CCOCC3)cc2c1C`: the Potency was 18.4 µM (active).
Turning to `CC(=O)Nc1ccc(SCC(=O)c2c(N)n(Cc3ccccc3)c(=O)n(C)c2=O)cc1`, the Potency entry is “inactive” and the cell number change is 14.5%.
As for `COc1cc(OC)cc(C(=O)NC(C)CNc2ccc(Cl)cc2[N+](=O)[O-])c1` (centres undefined), the Potency was 16.4 µM (active) and the cell number change is -19.1%.
On to `CC(Nc1nc2ncn(Cc3ccccc3)c2c(=O)[nH]1)C(=O)O` (centres undefined), for which the Potency entry was “inactive” and the cell number change was -0.475%.
Take `Cn1c(=O)c2c(SCC(=O)NCc3ccco3)nc(-c3ccccc3Cl)nc2n(C)c1=O`: the Potency was 8.91 µM (active) and the cell number change was -20.7%.
Regarding `COc1ccc(O)c(-c2cc(-c3ccccc3[N+](=O)[O-])[nH]n2)c1`, the Potency result was “inactive” and the cell number change was -1.9%.
On the same counts, the results for `CN(C)C(=O)C(OC(=O)c1ccc2c(c1)CCCC2)c1ccccc1` (centres undefined) are 0.58 µM (active) and 15.3%.
On the same counts, the results for `O=C(CCCSc1ccc(Cl)cc1)Nc1cc(S(=O)(=O)N2CCOCC2)ccc1O` are “inactive” and -18.8%.
On to `COc1ccc2c(c1)c(C(=O)N/N=C/c1ccc(Br)cc1)c(C)n2C`, for which the Potency entry is “inactive” and the cell number change was 12%.
In the case of `O=C(CCOc1ccccc1)Nc1ccc(S(=O)(=O)N2CCCC2)cc1`, the Potency result is “inactive” and the cell number change came out at -12%.
In the case of `O=C(O)COc1ccc(/C=N/NC(=O)C(O)(c2ccccc2)c2ccccc2)cc1`, the Potency result is “inactive” and the cell number change was 7.99%.
Consider `CCOC(=O)N1CCN(C(=O)CN(c2cccc(C)c2)S(=O)(=O)c2ccc(C)cc2)CC1`, for which the Potency is 5.8 µM (active) and the cell number change is 6.11%.
As to `COc1ccc(C(CC(=O)O)NS(=O)(=O)c2ccc(C)cc2)cc1OC` (centres undefined), the Potency result was “inactive” and the cell number change is -5.13%.
Take `N#C/C(=C\c1c(N2CCC(C(N)=O)CC2)nc2ccccn2c1=O)C(=O)NC1CCCCC1`: the Potency is 0.164 µM (active) and the cell number change was -18.3%.
As for `COc1ccc(Cc2noc(CN3CCCN(Cc4ccc(F)cc4)CC3)n2)cc1OC`, the Potency result was “inactive” and the cell number change was -12.5%.
For `CCC(C)(C)NC(=O)CN(C(=O)c1snc(C(N)=O)c1N)c1ccc2c(c1)OCCO2` the same measures were “inactive” and 19.8%.
In the case of `COc1cc(CNC2CCCCCCC2)c(Br)cc1OCCO`, the Potency entry is “inactive” and the cell number change is -14%.
Regarding `Cc1ccc(S(=O)(=O)N2CCC(C(=O)Nc3nnc(C4CCCC4)s3)CC2)cc1`, the Potency result was “inactive” and the cell number change was 5.99%.
For `O=C(c1cccnc1Cl)N(Cc1ccccc1)Cc1ccccc1` the same measures were “inactive” and 4.31%.
For `Cc1ccc(N(CC(O)CN2CCCCC2)S(=O)(=O)c2ccccc2)cc1` (centres undefined) the same measures were “inactive” and -15.7%.
`COc1ccc(OCCCC(=O)Nc2cc([N+](=O)[O-])ccc2C)cc1`: the Potency was 14.6 µM (active) and the cell number change is -3.49%.
Consider `CCOc1ccccc1N(CC(=O)OC)S(=O)(=O)c1ccccc1`, for which the Potency result was “inactive” and the cell number change amounted to 1.61%.
For the compound `COC(=O)COc1ccc(S(=O)(=O)Nc2ccc(NC(C)=O)cc2)cc1`, the Potency is 3.66 µM (active) and the cell number change is -0.0647%.
Consider `COCCCNC(=S)Nc1ccc2nc(N3CCOCC3)cc(C)c2c1`, for which the Potency entry is “inactive” and the cell number change is 0.741%.
For `CCCCC(C(=O)N/N=C/c1ccccn1)C(=O)N/N=C/c1ccccn1` the same measures were “inactive” and 2.01%.
For the compound `COC(=O)C1(C(C[N+](=O)[O-])c2ccco2)C(=O)NCC1c1ccccc1` (centres undefined), the Potency result is “inactive”.
For the compound `CCOc1ccc(C(C(=O)NCC2CCCO2)N(Cc2cccnc2)C(=O)c2snc(C(N)=O)c2N)cc1` (centres undefined), the Potency entry was “inactive” and the cell number change is -2.82%.
In the case of `O=C(Cc1ccc([N+](=O)[O-])cc1)N1CCN(c2ccc([N+](=O)[O-])cc2)CC1`, the Potency result is “inactive” and the cell number change came to 2.07%.
For `CCOC(=O)c1cccc(NC(=O)C(NS(=O)(=O)c2ccc3c(c2)CCN3C(C)=O)C(C)C)c1` (centres undefined) the same measures were “inactive” and 9.06%.
On the same counts, the results for `CN(CC(=O)Nc1cccc(F)c1)C(=O)c1cc(=O)[nH]c2ccccc12` are “inactive” and 6.52%.
For `N#Cc1nc(Cc2ccccc2)oc1NCc1ccccc1`, the Potency result was “inactive” and the cell number change worked out at -21%.
For the compound `Cn1cnnc1SCCNS(=O)(=O)c1cccc([N+](=O)[O-])c1`, the Potency result is “inactive” and the cell number change is 3.23%.
Regarding `Cc1ccc(S(=O)(=O)Nc2cccc(-c3ccc4nncn4n3)c2)cc1`, the lipid storage change, negative = inhibition was -0.542% [at 0.0737 µM] (inactive).
On to `O=C(COC(=O)C12CC3CC(CC(C3)C1)C2)Nc1ccc2[nH]c(=O)[nH]c2c1`, for which the Potency result is “inactive”.
For `O=C(Nc1ccc(S(=O)(=O)N2CCc3ccccc32)cc1)C(F)(F)F`, the Potency entry is “inactive” and the cell number change is -4.4%.
On to `CC(C)n1c(SCC(=O)N2CCN(C)CC2)nc2c1c(=O)n(C)c(=O)n2C`, for which the Potency entry was “inactive” and the cell number change is 1.32%.
Consider `COc1ccc(CN2C(=O)c3cccnc3C2=O)cc1S(=O)(=O)NC(C)C`, for which the Potency entry was “inactive”.
Regarding `Cc1ccc(C(C)C)c(OCC(=O)Nn2c(C)nc3ccccc3c2=O)c1`, the Potency result was “inactive”.
On to `CCOc1ncccc1C(=O)NCc1ccccc1Cl`, for which the Potency result was “inactive”.
Regarding `Clc1ccc(OCc2cn3cccnc3n2)c2ncccc12`, the Potency entry was “inactive”.
As to `CCOc1ccc(-n2ccc(=O)c(C(=O)Nc3ccc(S(=O)(=O)Nc4nccs4)cc3)n2)cc1`, the Potency entry was “inactive” and the cell number change is -6.87%.
As to `O=C(O)c1ccc(-n2ccnc2)c([N+](=O)[O-])c1`, the Potency entry was “inactive” and the cell number change is 9.03%.
On to `CN(C)c1ccc(C#Cc2ccc3cc(CCO)oc(=O)c3c2)cc1`, for which the Potency entry is “inactive” and the cell number change is 24%.
For the compound `O=C(CCc1c[nH]c2ccccc12)OCc1cccc([N+](=O)[O-])c1`, the Potency was 5.8 µM (active) and the cell number change was 0.451%.
For the compound `NS(=O)(=O)c1ccc(CCNC(=O)c2ccc3c(c2)OCO3)cc1`, the Potency was 23.1 µM (active) and the cell number change is 21.4%.
Consider `CC1(C)C2CC[C@]1(C)C(=O)N(CCCCN1CCN(c3ccccn3)CC1)C2=O`, for which the Potency result was “inactive” and the cell number change was found to be 15.1%.
For the compound `CNC(=O)Nc1cccc(C(F)(F)F)c1`, the Potency entry is “inactive” and the cell number change is 3.39%.
Turning to `COCCNC(=O)C1CCN(S(=O)(=O)c2ccccc2)CC1`, the Potency entry was “inactive” and the cell number change is -5.9%.
